Reference: ChEMBL document CHEMBL5724796, “Tm Shift (DSF) assay results for EUbOPEN Chemogenomics Library” (2024)

Experiments:
Details in all cases: Compound concentration 20.0 uM
[1] = target: Tyrosine-protein kinase ABL1 (Homo sapiens) (UniProt P00519)
[2] = target: Bromodomain-containing protein 4 (Homo sapiens) (UniProt O60885)
[3] = target: Cyclin-dependent kinase 2 (Homo sapiens) (UniProt P24941)
[4] = target: Casein kinase I isoform delta (Homo sapiens) (UniProt P48730)
[5] = target: Glycogen synthase kinase-3 beta (Homo sapiens) (UniProt P49841)
Sequence of Glycogen synthase kinase-3 beta (Homo sapiens) (P49841 whole entry, looked up): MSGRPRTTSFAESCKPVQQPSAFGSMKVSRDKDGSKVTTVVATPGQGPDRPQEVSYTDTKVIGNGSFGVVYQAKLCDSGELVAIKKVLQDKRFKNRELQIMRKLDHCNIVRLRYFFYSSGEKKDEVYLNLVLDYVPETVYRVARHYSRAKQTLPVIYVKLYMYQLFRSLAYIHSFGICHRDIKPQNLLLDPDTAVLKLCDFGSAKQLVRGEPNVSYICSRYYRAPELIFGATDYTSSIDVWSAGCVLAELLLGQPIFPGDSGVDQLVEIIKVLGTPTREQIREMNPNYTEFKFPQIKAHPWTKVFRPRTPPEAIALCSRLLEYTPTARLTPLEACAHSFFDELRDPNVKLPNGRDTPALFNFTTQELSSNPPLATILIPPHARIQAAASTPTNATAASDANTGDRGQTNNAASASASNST

[6] = target: Mitogen-activated protein kinase 1 (Homo sapiens) (UniProt P28482)
Sequence of Mitogen-activated protein kinase 1 (Homo sapiens) (P28482 whole entry): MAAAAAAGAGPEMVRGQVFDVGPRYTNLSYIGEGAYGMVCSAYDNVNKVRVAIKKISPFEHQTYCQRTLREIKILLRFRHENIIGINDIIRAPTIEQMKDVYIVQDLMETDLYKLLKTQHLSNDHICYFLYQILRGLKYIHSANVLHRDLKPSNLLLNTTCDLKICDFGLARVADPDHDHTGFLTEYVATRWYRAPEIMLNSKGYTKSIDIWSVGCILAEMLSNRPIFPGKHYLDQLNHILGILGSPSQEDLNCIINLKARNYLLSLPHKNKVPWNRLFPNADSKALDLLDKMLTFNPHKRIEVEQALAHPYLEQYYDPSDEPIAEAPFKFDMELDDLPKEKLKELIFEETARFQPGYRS

[7] = target: T1, Aurora kinase A (Homo sapiens) (UniProt O14965)
T1 sequence (whole entry): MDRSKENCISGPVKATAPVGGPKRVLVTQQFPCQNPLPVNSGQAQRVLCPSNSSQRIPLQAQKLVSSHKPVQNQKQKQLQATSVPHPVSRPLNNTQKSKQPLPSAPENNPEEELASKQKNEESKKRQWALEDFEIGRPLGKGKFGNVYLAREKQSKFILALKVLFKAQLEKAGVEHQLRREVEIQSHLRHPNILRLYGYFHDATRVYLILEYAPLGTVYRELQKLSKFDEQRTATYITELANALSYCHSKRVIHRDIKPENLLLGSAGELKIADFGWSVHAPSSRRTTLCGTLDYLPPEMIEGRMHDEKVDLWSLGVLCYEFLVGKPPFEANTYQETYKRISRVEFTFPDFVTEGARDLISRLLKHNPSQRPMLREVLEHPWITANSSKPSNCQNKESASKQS

[8] = target: T2, Transcription intermediary factor 1-alpha (Homo sapiens) (UniProt O15164)
T2 sequence (whole entry): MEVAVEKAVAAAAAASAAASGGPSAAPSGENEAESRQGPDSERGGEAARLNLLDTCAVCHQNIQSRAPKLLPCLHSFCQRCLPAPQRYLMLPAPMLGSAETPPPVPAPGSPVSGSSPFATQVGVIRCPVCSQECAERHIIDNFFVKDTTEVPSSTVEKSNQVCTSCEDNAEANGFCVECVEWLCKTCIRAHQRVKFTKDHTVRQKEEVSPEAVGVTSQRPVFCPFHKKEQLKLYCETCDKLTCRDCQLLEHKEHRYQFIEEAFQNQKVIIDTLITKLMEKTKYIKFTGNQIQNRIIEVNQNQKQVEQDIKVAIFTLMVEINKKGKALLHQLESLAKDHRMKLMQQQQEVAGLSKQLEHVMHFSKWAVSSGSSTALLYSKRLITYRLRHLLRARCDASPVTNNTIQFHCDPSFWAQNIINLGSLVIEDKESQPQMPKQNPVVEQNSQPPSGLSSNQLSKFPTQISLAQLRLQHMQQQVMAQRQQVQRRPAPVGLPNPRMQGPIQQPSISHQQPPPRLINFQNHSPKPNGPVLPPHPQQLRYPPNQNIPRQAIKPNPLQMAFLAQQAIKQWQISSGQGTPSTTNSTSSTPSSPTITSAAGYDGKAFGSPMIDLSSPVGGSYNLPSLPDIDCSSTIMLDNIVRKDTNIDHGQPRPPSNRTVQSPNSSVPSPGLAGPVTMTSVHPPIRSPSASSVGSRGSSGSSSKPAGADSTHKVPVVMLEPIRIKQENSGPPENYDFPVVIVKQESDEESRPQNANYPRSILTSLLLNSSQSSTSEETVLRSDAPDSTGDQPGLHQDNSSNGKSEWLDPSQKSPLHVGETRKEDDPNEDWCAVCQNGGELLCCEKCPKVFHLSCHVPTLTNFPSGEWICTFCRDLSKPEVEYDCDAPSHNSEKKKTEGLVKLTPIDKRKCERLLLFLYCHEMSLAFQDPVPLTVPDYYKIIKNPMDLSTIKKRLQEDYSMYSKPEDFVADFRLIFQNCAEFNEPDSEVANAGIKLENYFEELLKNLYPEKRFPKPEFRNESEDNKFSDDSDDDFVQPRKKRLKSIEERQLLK

Sequence of Casein kinase I isoform delta (Homo sapiens) (P48730 whole entry, looked up, canonical isoform): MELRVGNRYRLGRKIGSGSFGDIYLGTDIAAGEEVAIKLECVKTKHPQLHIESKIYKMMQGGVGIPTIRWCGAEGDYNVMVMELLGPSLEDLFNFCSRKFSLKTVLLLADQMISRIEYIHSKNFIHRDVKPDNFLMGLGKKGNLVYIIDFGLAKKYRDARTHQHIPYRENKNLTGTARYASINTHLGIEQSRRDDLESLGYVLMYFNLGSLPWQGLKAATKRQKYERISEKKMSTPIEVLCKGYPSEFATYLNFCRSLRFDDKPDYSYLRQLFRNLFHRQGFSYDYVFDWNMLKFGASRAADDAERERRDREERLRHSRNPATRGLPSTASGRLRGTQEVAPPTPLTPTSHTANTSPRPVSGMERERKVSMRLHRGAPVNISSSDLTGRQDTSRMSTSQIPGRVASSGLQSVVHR
Sequence of Tyrosine-protein kinase ABL1 (Homo sapiens) (P00519 whole entry): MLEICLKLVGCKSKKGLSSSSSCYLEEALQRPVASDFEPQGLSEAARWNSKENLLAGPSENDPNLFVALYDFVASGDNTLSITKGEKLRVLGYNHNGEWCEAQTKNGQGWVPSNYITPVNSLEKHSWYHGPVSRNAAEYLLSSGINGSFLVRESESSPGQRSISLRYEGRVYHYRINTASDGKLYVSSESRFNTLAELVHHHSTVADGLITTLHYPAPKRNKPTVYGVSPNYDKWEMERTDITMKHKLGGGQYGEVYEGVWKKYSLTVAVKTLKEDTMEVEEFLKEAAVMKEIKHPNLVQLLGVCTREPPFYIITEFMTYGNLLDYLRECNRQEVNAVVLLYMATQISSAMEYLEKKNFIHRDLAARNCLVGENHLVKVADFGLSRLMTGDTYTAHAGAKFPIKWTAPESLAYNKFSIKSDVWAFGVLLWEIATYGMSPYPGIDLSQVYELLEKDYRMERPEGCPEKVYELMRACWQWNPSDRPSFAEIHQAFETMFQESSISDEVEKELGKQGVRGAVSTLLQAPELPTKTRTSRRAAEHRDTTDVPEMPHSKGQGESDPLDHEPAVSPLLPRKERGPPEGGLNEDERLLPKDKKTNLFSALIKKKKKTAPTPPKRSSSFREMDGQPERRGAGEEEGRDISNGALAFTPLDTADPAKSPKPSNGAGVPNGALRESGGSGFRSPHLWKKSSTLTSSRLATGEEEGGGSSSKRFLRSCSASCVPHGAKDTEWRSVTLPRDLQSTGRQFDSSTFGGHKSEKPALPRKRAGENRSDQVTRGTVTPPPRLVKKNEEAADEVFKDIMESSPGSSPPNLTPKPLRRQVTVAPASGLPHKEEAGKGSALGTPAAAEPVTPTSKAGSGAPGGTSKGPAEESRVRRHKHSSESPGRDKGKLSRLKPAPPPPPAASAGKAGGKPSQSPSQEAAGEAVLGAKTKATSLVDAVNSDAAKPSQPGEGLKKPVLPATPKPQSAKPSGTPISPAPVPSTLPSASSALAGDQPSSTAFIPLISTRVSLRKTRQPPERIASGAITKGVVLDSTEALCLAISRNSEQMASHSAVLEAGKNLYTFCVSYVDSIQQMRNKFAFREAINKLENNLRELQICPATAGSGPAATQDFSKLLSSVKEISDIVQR

Structure (SMILES)	ΔTm [1] [°C]	ΔTm [2] [°C]	ΔTm [3] [°C]	ΔTm [4] [°C]	ΔTm [5] [°C]	ΔTm [6] [°C]	ΔTm [7] [°C]	ΔTm [8] [°C]	ΔTm ([1]; Protein concentration 2.0 uM) [°C]
CCOC(=O)NCCCC(=O)NCCc1ccccc1	0.36	-0.9	-0.09	0.24	0.15	0.16	-1.13	-0.68	
CC(C)c1cc(C(=O)N2CC[C@@H](NC(=O)C3CC3)C2)[nH]n1	0.79	-3.2	0.06	-0.08	-0.75	0.08	-2.47	1.07	
O=C(O)Cc1ccc(Cc2cc(-c3cccc(Cl)c3)nc(C(F)(F)F)c2)cc1	0.68	-4.37	1.64	-0.18	-1.53	0.39	-2.1	-0.93	
O=C(NCc1ccc(F)cc1)C1CCN(S(=O)(=O)c2cc(Cl)cc(Cl)c2)CC1	0.19	1.03	0.65	-0.2	-0.78	1.32	-1.86	0.75	
Nc1ccccc1NC(=O)c1ccc(CNc2nccc(-c3cccnc3)n2)cc1	1.28	-1.59	0.7	2.88	0.76	0.18	5.93	-0.03	
COc1ccc(CNc2nc(N3CCC[C@H]3CO)ncc2C(=O)NCc2ncccn2)cc1Cl	0.44	-1.19	-0.26	0.12	0.12	0.04	-1.84	-0.51	
Cc1cc(/N=N/c2ccc3c(c2)CCC(=O)N3)c(N)cc1O	2.28	-0.4	-0.28	0.68	-0.3	0.09	-0.6	-0.66	
CCNC(=O)c1cc2c(-c3cc(C(C)(C)O)ccc3Oc3c(C)cc(F)cc3C)cn(C)c(=O)c2[nH]1	0.23	11.1	0.42	-0.31	-0.33	1.43	-2.76	0.91	
CCS(=O)(=O)Cc1cnc(Oc2ccc(F)cc2F)c(-c2cc(C)c3c(=O)[nH]ccn23)c1	0.69	14.7	0.81	-0.35	1.96	0.23	-0.65	0.45	
CC(c1cccc2ccccc12)n1cnc2c(=O)[nH]c(Cc3ccccc3)nc21 (centres undefined)	0.22	-5.4	-0.82	0.84	-1	-0.16	-3.08	-1.81	
CS(=O)(=O)n1cc2c(n1)CN([C@H]1CO[C@H](c3cc(F)ccc3F)[C@@H](N)C1)C2	0.01	1.23	0.1	-0.33	-0.84	0.32	-2.29	-0.65	
Cc1cc(/N=N/c2ccc(S(=O)(=O)Nc3ccccn3)cc2)c(N)cc1O	0.27	9	1.3	-0.2	-0.93	0.31	-2.28	1	
CC(C)(C)C1CCN(C(=O)n2ncc(C(O)(c3ccccc3)c3ccccc3)n2)CC1	-2.72	-5.41	-2.83	0.67	-5.44	0.52	-4.85	-0.34	
CC#CCn1c(N2CCC[C@@H](N)C2)nc2c1c(=O)n(Cc1nc(C)c3ccccc3n1)c(=O)n2C	-0.11	0.18	-0.01	-0.33	-0.82	0.06	-0.13	-0.79	
CC(C)Oc1ccc(C=O)cc1	0.27	-1.93	-0.05	0.18	-0.88	0.02	-1.79	-0.93	
C[C@@H]1CN(c2ncc(Cl)c(Nc3ccc4c(c3)n(CCC(C)(C)O)c(=O)n4C)n2)C[C@H](C)C1(F)F	-0.67	0.35	1.82	-0.69	4.11	-8.12	4	2.58	
O=[N+]([O-])c1c(Nc2cc(F)cc(Cl)c2)ccc2nonc12	0.44	-2.93	0.03	-0.44	-0.33	0.07	-2.49	-0.26	
Cc1ncc(Cl)cc1NCc1ccc(C(=O)N[C@@H](CC2CCCC2)C(=O)NC2CC2)s1		-3.44	-0.15	-0.05	10.5	-3.12	7.63	2.21	2
Cc1[nH]c2c(N3CCO[C@H](CO)C3)c(C#N)c(C(F)(F)F)nc2c1Cl	0.59	-1.62	1.92	0.2	1.93	1.85	-1.95	-1.25	
C[C@H](c1nc2c(cnn2C2CCOCC2)c(=O)[nH]1)N1CC(Oc2ccccc2)C1	0.76	-2.52	0.6	-0.29	3.31	0.49	-1.78	0.73	
CCC(CC)(NC(=O)C(C)C)C(=O)N[C@@H](CCCNC(=N)N)C(=O)NC1(C(=O)NC(c2ccc(F)cc2)c2ccc(F)cc2)CCCC1	0.63	-1.92	-0.27	0.35	-0.5	-0.02	-0.05	-1.17	
C[C@@H]1OC(=O)NN=C1c1ccc(-c2ccc(F)cc2)c(C(F)(F)F)c1	-1.46	-3.44	-0.76	-0.33	-7.28	-0.02	-7.3	-0.48	
COc1ccc2nc3[nH]nc(C)c3c(NCCOCCO)c2c1	0.63	-1.31	0.26	0.76	2.8	-0.01	0.31	-0.59	
